The results in this text go back to PubChem BioAssay AID463173 (ICCB-Longwood Screening Facility, Harvard Medical School, 2010).

Each structure is given as a SMILES string. Screen size: about 52,000 compounds; about 1,700 (3.3%) were called active. The list comes from a sample in which actives are over-represented; it also holds similar structures and randomly drawn compounds. Values without a mark were called inactive. Rule as the data show it: active = survival mostly below about 52% (no sharp cut-off); inactive = mostly above about 56%.

The subject of the assay is Wild type. Put plainly: growth inhibition of S. aureus wild type versus tarO mutant, primary screen, teichoic acid synthesis inhibitors, RN4220, OD600 (AID 463173). To be noted: S. aureus RN4220 wild type/DeltatarO growth, OD600, 18 h, active compounds read low, screened at 18.75 µg/mL (by protocol).
Consider `Cc1cccc(NC(=O)Cn2c(=O)oc3cc(S(=O)(=O)NCc4ccccc4)ccc32)c1`, for which the survival is 92%.
Consider `CCOC(=O)c1[nH]c(C)c(CCC(=O)NCc2cccc(C)c2)c1C`, for which the survival was 105%.
For the compound `Cc1ccccc1OCC(=O)OCc1cc(=O)n2ccsc2n1`, the survival is 82%.
Regarding `CCOc1ccc(NC(=O)Cn2c(=O)cc(C)c3c(C)nn(-c4ccc(CC)cc4)c32)cc1`, the survival is 127%.
With `COc1ccc2c(CNCc3cccs3)c(C(=O)O)n(Cc3ccccc3F)c2c1`, the survival is 89%.
Regarding `COc1ccc(CNCc2ccc3c(c2)n(C)c(=O)n3C)cc1`, the survival was 90%.
In the case of `Cc1cc(C)n2nc(SCC(=O)Nc3cccc(C(F)(F)F)c3)nc2n1` it was 56%.
Consider `COc1cc(OC)cc(C(=O)Nc2cccc(-c3cn4ccsc4n3)c2)c1`, for which the survival is 1% (active).
Regarding `COc1ccc(-c2cc(C(F)(F)F)nc(SCC(=O)NCCc3ccccc3)n2)cc1OC`, the survival is 81%.
Turning to `Oc1ccc(-c2nc(-c3ccccc3)c(-c3ccc(Br)cc3)[nH]2)cc1`, the survival was -2% (active).
`CCCc1cc(=O)[nH]c(Nc2ccc(O)cc2C)n1`: the survival was 110%.
For `CCn1c(SCC(=O)OC2CCCCC2)nnc1-c1ccc(OC)cc1`, the survival is 113%.
Turning to `CC1CCN(CCCNC(=O)c2cc(Sc3ccc(F)cc3)nc3ccccc23)CC1`, the survival was 74%.
Regarding `Cc1ccc(C(=O)N2CCCCC2)cc1NC(=O)c1nsc2ccccc12`, the survival is -6% (active).
As to `Cc1nn2c(-c3cccc(NC(=O)c4ccc(Cl)cc4)c3)nnc2c2ccccc12`, the survival is 113%.
On to `COc1cccc(N2CCN(C(=O)CCn3nc(C)c(S(=O)(=O)N4CCCC4)c3C)CC2)c1`, for which the survival is 76%.
On to `O=c1c(N2CCN(c3cccc(C(F)(F)F)c3)CC2)csc2ccc(Cl)cc12`, for which the survival is 74%.
For `O=C(NCc1ccccc1)c1ccc2oc(=O)n(Cc3ccccc3)c2c1`, the survival is 71%.
As for `Cc1ccc(C)c(Nc2nc(-c3ccccc3)c3cc(Br)ccc3n2)c1`, the survival was 42%.
`Cc1ccccc1N(C)S(=O)(=O)c1nnc(NC(=O)c2ccccc2F)s1`: the survival was 33%.
For `CCCn1cnc2cc(NC(=O)c3cc(OC)c(OC)c(OC)c3)ccc21`, the survival was 76%.
For `CCCN1CCc2nc(SCC(=O)Nc3ccc(C)c(Cl)c3)[nH]c(=O)c2C1`, the survival is 99%.
Regarding `Cc1ccc(NC(=O)Cn2c(=O)n(Cc3nc(-c4ccccc4)no3)c(=O)c3cc4c(cc32)OCO4)cc1F`, the survival is 89%.
Under `CCCCn1c(CCCNC(=O)c2cccc(C)c2)nc2ccccc21` stands 73%; under `COc1cc(Cn2c(=O)sc3ccccc32)ccc1OCCC(C)C`, -4% (active); under `Cc1cc(S(=O)(=O)C(CNC(=O)COc2ccccc2)c2cccs2)ccc1F` (stereo not drawn), 153%.
In the case of `Cc1nc2nc(SCC(=O)NCc3ccccc3Cl)nn2c(C)c1Cc1ccccc1` it was 68%; in that of `CCCn1c(=O)c2sccc2n2c(CCCC(=O)NCCOC)nnc12`, 97%; in that of `CC(=O)c1ccc(NS(=O)(=O)c2cnc(N)nc2)cc1`, 1% (active).
`Cc1ccc(Nc2c(-c3ccc(C)cc3)nc3ccc(C)cn23)cc1`: the survival is 121%.
On to `CCOc1ccc(CNC(=O)CSc2c3c(nc4ccc(Cl)cc24)CCCC3)cc1`, for which the survival was 84%.
Take `CCOc1ccc(N2CC(c3nc4ccccc4n3CCCCOc3ccc(OC)cc3)CC2=O)cc1` (stereo not drawn): the survival was 71%.
In the case of `COc1ccc(Oc2nc3c(c(=O)n(C)c(=O)n3C)n2Cc2ccccc2Cl)cc1` it was 75%.
On to `CCOc1ccc(-n2nc(CO)c(C(=O)NCC(C)O)n2)cc1` (stereo not drawn), for which the survival is 81%.
Turning to `Cc1nc2ccccn2c(=O)c1NC(=O)c1ccc(F)c(F)c1`, the survival was 80%.
As for `Cc1ccc(N2C(=O)SC(N(CC(=O)O)c3ccccc3)C2=O)cc1` (stereo not drawn), the survival was 112%.
For `CCCSCCCNC(=O)C1CCN(c2nc3ccccc3nc2C(F)(F)F)CC1`, the survival was -3% (active).
Consider `Cc1ccc2nc(-c3ccncc3)c(Nc3ccccc3C)n2c1`, for which the survival was 101%.
Under `CCCCCOc1ccc(Cn2c(=O)oc3ccc(C)cc32)cc1OC` stands -6% (active); under `Cc1ccc(-c2nc(N3CCCC(C)C3)c3ccccc3n2)cc1` (stereo not drawn), -2% (active).
As to `CCOc1cc(CNC(=O)CSc2n[nH]c(-c3ccccc3)n2)cc(OCC)c1OCC`, the survival is 131%.
Consider `O=C1N(Cc2ccccc2)c2ccccc2C1(O)c1c[nH]c2ccccc12` (stereo not drawn), for which the survival was 67%.
As to `O=C(COC(=O)c1cccc(NC(=O)c2ccc(Br)cc2)c1)c1ccc(Cl)cc1`, the survival is 93%.
As for `Cc1ccc(C)c(Cn2c(=O)n(-c3ccc(Cl)cc3)c(=O)c3c(C)c(C)sc32)c1`, the survival was 73%.
As for `COc1ccc(CCNc2ncnc3c2cnn3-c2ccc(C)cc2)cc1`, the survival is 71%.
With `CC(C)(C)C(=O)NCC(c1ccc2c(c1)OCO2)N1CCOCC1` (stereo not drawn), the survival was -2% (active).
In the case of `Cn1cnc2c(=O)oc3ccc(S(=O)(=O)N4CCN(c5cccc(Cl)c5)CC4)cc3c21`, the survival is -6% (active).
Under `COc1ccccc1CNC(=O)C(=O)NCC(c1ccco1)S(=O)(=O)c1cccs1` (stereo not drawn) stands 101%.
Turning to `O=C(NCCCN1CCN(c2ccccc2F)CC1)c1nnc(Cc2ccc(Cl)cc2Cl)o1`, the survival is 77%.
`O=C(CSc1n[nH]c(-c2ccccc2Cl)n1)NCCc1ccccc1`: the survival was 72%.
Turning to `CCc1ccccc1NC(=O)Cn1cc(S(=O)(=O)N2CCCC2)c(S(=O)(=O)N2CCCC2)c1`, the survival is 68%.
For `NC(=O)C1CCN(C(=O)c2ccc3c(c2)N(Cc2cccc(Cl)c2)C(=O)c2ccccc2S3(=O)=O)CC1`, the survival was 69%.
For `O=C(NCc1ccc2c(c1)CCN2C(=O)c1ccc(F)cc1)c1cc2ccccc2[nH]1`, the survival was 99%.
Under `COc1cc2c(cc1OC)n(CC(=O)c1cccc(Cl)c1)c(=O)n1nc(CCn3nc(C)cc3C)nc21` stands 74%; under `CC(=O)N1c2c(cc(Br)cc2S(=O)(=O)N2CCN(c3ccccc3)CC2)CC1C` (stereo not drawn), 98%.
Regarding `COc1cc(Nc2nc(-c3ccc(OC)c(OC)c3)nc3ccccc23)cc(OC)c1`, the survival was 0% (active).
Under `O=C1CCCc2cc(S(=O)(=O)NCC3CCC(C(=O)NCc4ccc(F)cc4)CC3)ccc2N1` (stereo not drawn) stands 93%; under `c1ccc(OCCn2c(COc3ccccc3)nc3ccccc32)cc1`, -15% (active); under `COc1ccc(NC(=O)CSc2c3c(nc4ccc(Cl)cc24)CCCC3)cc1Cl`, 75%.
In the case of `COc1ccc(Cn2ccc3nc(C)c(C(=O)NCc4cccc(OC)c4)cc3c2=O)cc1`, the survival was 75%.
For the compound `CCc1ccc(NC(=O)CC2C(=O)OCCN2CC)cc1` (stereo not drawn), the survival is -15% (active).
For the compound `COc1nc(-c2ccc(C)cc2)ccc1-c1noc(-c2ccc(C(C)(C)C)cc2)n1`, the survival is 32%.
Consider `CCOC(=O)N1CCc2c(sc(NCc3sccc3C)c2C(=O)Nc2cc(OC)ccc2OC)C1`, for which the survival was 65%.
Under `CCOCN(C(=O)Cn1c(COC)nc2ccccc21)c1c(C)cccc1CC` stands 111%.
Take `COc1cccc(CNC(=O)CSc2n[nH]c(-c3ccccc3Cl)n2)c1`: the survival was 75%.
In the case of `Cc1ccc(-n2nnc(-c3nsc(NC(=O)c4ccccc4C)n3)c2C)cc1Cl` it was 159%; in that of `Cc1ccc(-c2c(C(=O)NCCc3ccccc3)oc(=O)c3ccccc23)cc1`, 79%; in that of `COc1ccccc1NC(=O)C(Cc1ccccc1)NS(=O)(=O)c1ccc2c(c1)CCN2C(C)=O` (stereo not drawn), 80%.
In the case of `Cc1cc(N2CCC(C)CC2)nc2ccc(NC(=O)/C=C/c3cccc(Cl)c3)cc12`, the survival was 69%.
In the case of `COc1ccc(OC)c(NC(=O)c2nc(S(=O)(=O)Cc3ccc(F)cc3)ncc2Cl)c1`, the survival was -3% (active).
In the case of `Cc1nc2sc(C(=O)Nc3ccc(F)cc3)c(N)c2c(-c2ccc(Br)cc2)c1C(=O)Nc1ccc(Cl)cc1`, the survival is 88%.
For the compound `COc1ccccc1NC(=O)C1=C(C)Nc2ncnn2C1c1cccn1C` (stereo not drawn), the survival is 0% (active).
As to `Cc1ccc2nc(N3CCC(C(=O)N4CCN(c5cccc(Cl)c5)CC4)CC3)[nH]c2c1`, the survival was 74%.
As for `Cc1ccc(NC(=O)c2oc3ccc(S(=O)(=O)N4CCC5(CC4)OCCO5)cc3c2C)c(C)c1`, the survival is 143%.
On to `CCCN(C(=O)c1cc2c(s1)-c1c(C)cccc1OC2)c1ccc(OCC)cc1`, for which the survival is 95%.
Turning to `Cc1ccnc(NS(=O)(=O)c2cc(-c3cc(C)no3)ccc2C)c1`, the survival is 78%.
As for `CCCCNC(=O)CSc1nc2ccccc2nc1Cc1ccc(C)cc1`, the survival is 72%.
As for `Cc1ccc(C)c(NC(=O)Cn2c(=O)n(Cc3ccco3)c(=O)c3oc4ccccc4c32)c1`, the survival is 87%.
As to `Cc1ccc(CNC(=O)CN2C(=O)COc3ccc(S(=O)(=O)Nc4ccccc4)cc32)cc1`, the survival was -6% (active).
For `CC(C)c1ccc2occ(CC(=O)Nc3cccc(C(F)(F)F)c3)c2c1`, the survival was 0% (active).
Under `CCOC(=O)c1ccc(N2CCN(c3cccc(Cl)c3)CC2)c(NC(=O)Nc2ccc(Cl)cc2)c1` stands 76%.
In the case of `CCOC(=O)c1cnc2ccccc2c1Nc1ccc(N2CCOCC2)cc1` it was 68%; in that of `CC(C)N1CCc2nc(SCC(=O)Nc3cccc(F)c3)[nH]c(=O)c2C1`, 83%.
Under `COc1c(Cl)cc(Cl)cc1C(=O)Nc1cccc(-c2nc3ccccc3o2)c1C` stands 125%.
For `COc1ccc(-c2cc(C(F)(F)F)nc(S(C)(=O)=O)n2)cc1`, the survival was 98%.
With `CCc1ccc(NS(=O)(=O)c2c(-c3ccccc3)csc2C(=O)OC)cc1`, the survival was 77%.
For the compound `Cc1ccc(CSc2nc3ccncc3n2Cc2nc(-c3ccccc3C)oc2C)cc1`, the survival is 0% (active).
`COc1ccc(OC)c(Nc2ncnc3c2cnn3-c2cccc(Cl)c2)c1`: the survival was 64%.
`CCOC(=O)C(CC)Sc1ncnc2sc3c(c12)CCCC3` (stereo not drawn): the survival is -3% (active).
As for `CCc1ccccc1NC(=O)c1sc2nc3n(c(=O)c2c1C)CCC3`, the survival was 90%.
With `COc1ccccc1N1CCN(CC(O)COc2cc(C)cc(C)c2)CC1` (stereo not drawn), the survival is 82%.
Under `Cc1cccc(OCCCC(=O)Nc2sc3c(c2C(N)=O)CCC(C)C3)c1` (stereo not drawn) stands 88%; under `Cc1ccccc1CCNC(=O)c1cc2cc(S(=O)(=O)N3CCCCC3)ccc2n1C`, -3% (active).
